Source: PubChem BioAssay AID623877 (Johns Hopkins Ion Channel Center, 2012)
Out of some 340,000 compounds screened, about 1,000 (0.29%) were called active. This is one part of a sample in which actives are shown more often than they occur.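 The calls were made as follows: active = fluorescence-ratio B-score plate-corrected deviation score at least 3 library SD below zero, with starting fluorescence score within 5 deviations; inactive = the rest.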

biological target: Anoctamin-1 (Mus musculus) (UniProt Q8BHY3); experiment: mouse ANO1 channel activation – cell-based, HTS, primary screen (AID 623877); settings: HEK293 TMEM16A/YFP-H148Q/I152L, iodide quench fluorescence, at 10 µM; hits give low values;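 as to B-score: channel opened by trigger with iodide after compound preincubation; score built on the fluorescence ratio of max minus min over baseline; more negative score means more quench and so TMEM16A activation or potentiation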
Sequence (Q8BHY3 whole entry, looked up): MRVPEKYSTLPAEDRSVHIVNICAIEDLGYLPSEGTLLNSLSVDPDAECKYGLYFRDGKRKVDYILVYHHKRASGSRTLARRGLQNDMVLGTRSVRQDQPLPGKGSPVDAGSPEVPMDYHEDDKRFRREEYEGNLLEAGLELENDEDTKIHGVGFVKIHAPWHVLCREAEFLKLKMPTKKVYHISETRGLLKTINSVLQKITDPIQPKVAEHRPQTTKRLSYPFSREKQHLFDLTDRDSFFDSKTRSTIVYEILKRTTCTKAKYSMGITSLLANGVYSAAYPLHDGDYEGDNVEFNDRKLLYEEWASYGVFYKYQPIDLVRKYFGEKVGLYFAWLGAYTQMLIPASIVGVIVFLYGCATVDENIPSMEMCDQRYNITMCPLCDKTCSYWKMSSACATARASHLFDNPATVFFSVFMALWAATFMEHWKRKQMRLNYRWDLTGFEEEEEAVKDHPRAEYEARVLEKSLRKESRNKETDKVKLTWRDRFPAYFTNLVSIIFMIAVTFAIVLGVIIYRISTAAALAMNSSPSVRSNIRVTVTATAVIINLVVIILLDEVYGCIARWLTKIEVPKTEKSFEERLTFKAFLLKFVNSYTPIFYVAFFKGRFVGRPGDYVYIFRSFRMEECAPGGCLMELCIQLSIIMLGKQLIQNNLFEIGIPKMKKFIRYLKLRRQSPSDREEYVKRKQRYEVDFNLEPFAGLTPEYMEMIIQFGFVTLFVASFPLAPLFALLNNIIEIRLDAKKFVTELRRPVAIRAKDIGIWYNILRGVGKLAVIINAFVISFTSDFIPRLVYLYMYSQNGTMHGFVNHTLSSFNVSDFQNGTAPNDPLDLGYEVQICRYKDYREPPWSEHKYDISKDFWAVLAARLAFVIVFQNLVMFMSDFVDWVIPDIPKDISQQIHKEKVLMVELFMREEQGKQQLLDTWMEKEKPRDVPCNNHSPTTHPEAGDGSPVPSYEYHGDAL

| Compound | B-score |
| --- | --- |
| C=Cn1ccnc1P(=S)(c1cc(N(CC)CC)ns1)c1nccn1C=C | inactive |
| CCN(CC)P(=O)(Oc1cccc(C)c1)N(CC)CC | inactive |
| Cc1cc2ccccn2c1C(C[N+](=O)[O-])c1c(F)cccc1Cl (stereo not given) | inactive |
| Cc1nn(Cc2ccccc2Cl)c(Cl)c1C(=O)OC(C(=O)NC(N)=O)C(C)C (stereo not given) | inactive |
| Cc1cc(C)cc(NC(=S)NC2CC3CCCC(C2)N3Cc2cccs2)c1 (stereo not given) | inactive |
| CC1C(=O)OC2CCN3CC=C(COC(=O)C(C)(O)C1(C)O)C23 (stereo not given) | inactive |
| Cc1nc2ccccn2c1P(=S)(N1CCCCC1)N1CCCCC1 | -9.49 (active) |
| CC(=O)C1(O)CCC2C3CCC4=C(Cl)C(=O)CCC4(C)C3CCC21C (stereo not given) | -5.25 (active) |
| COc1ccc(C(=O)C2CN(C)CC2C(=O)c2ccc(OC)cc2)cc1 (stereo not given) | inactive |
| O=C(CSC1c2ccccc2-c2ccccc21)N/N=C/c1ccccc1 | inactive |
